Data from PubChem BioAssay (EPA / NIEHS).
Calls of active or inactive are those of the source. The calls were made as follows: active = hit-call score of the fitted dose curve at least 0.9, where 1 is the maximum; inactive = score below 0.9.

read-out: Cytochrome P450 3A7 (Homo sapiens) (UniProt P24462); assay: LTEA_HepaRG_CYP3A7: Life Technologies and Expression Analysis (LTEA) Assay for CYP3A7 using HepaRG (AID 2283492); conditions: mRNA level, 48 h; actives raise or lower the signal
Method: LTEA_HepaRG is a cell based, multiplexed-readout assay that uses HepaRG, a human liver cell line, with measurements taken at 48 hours after chemical dosing on a 96-well plate.LTEA_HepaRG_CYP3A7 is one of 102 assay component(s) measured in the LTEA HepaRG cell culture assay. It is a marker of NR mediated metabolism/Undifferentiated hepatocyte.Data from the assay component LTEA_HepaRG_CYP3A7 was analyzed into 1 endpoint. This assay endpoint, LTEA_HepaRG_CYP3A7, was analyzed with bidirectional fitting relative to DMSO as the negative control and baseline of activity. Using a type of inducible reporter, measures of mRNA induction for gain or loss-of-signal activity can be used to understand regulation of transcription factor activity. To generalize the intended target to other relatable targets, this assay endpoint is annotated to the cyp intended target family, where the subfamily is xenobiotic metabolism.
A total of 1060 chemcials from the ToxCast library were tested in eight-point concentration-response experiments. Cell culture and cytotoxicity assays were conducted at Thermo Fisher Scientific's Custom Services facility (Madison, WI). A single lot of human HepaRG cells (Thermo Fisher Scientific, Frederick, MD) was used for the cell culture experiments. 96-well format collagen type I coated plates of human HepaRG cells were prepared using established methods. Briefly, cryopreserved HepaRG cells were thawed, plated at a density of approximately 100,000 cells/well in HepaRG Thaw, Plate, and General Purpose media (HPRG770, Thermo Fisher Scientific), and incubated for 48 hours. 0.5% DMSO was selected as vehicle control to balance the requisite need of DMSO in HepaRG cultures to maintain differentiation (for example, baseline metabolism, proportions of hepatocytes vs. cholangiocytes), while enabling further hepatic receptor pathway activation (for example, PXR and CAR) in response to chemical exposure. 48 hours after plating, the culture medium was replaced with HepaRG Serum-Free Incudtion Media. Cells were exposed to each test chemical in duplicate and maintained in CO2 incubators for another 48 hours. Chemical plates were thawed to room temperature and 200x concentrations of treatment groups were prepared. 8-point conentration-reponse curves were made with the highest exposure at 100 uM, followed by half-log dilutions, all in 0.5% DMSO. Each test plate contained variouse controls, induction positive controls (1mM phenobarbital), cytotoxicity positive controls ([…] aflatoxin B1), vehicle controls (0.5% DMSO), and total lysis controls (0.5% DMSO). Cell morphology images were taken using an Essen IncuCyte FLR automated microscope, with six 96-well plates imaged in about 24 minutes. Images were captured and exported and JPEG files. Spent culture media was transfered to black-well plates for the LDH assay, and remaining media was sorted at -80 C for later use. Cells were treated with RLT buffer and frozen until shipped for gene expression analysis. Total RNA was isolated from the cell suspension in 75 uL of Buffer RLT (Qiagen, Germantown, MD 20874) by Quintiles/Expression Analysis (Durham, NC) using a custom isolation procedure. Total RNA from each plate well was transferred to a preamplification plate. Fluidigm's 96.96 Dynamic ArrayTM (Fluidigm, Amsterdam, the Netherlands) technology was used for gene expression analyses by quantitative reverse transcription polymerase chain reaction (qRT-PCR, performed by Quintiles/Expression Analysis, Durham, NC)89. Standard TaqManTM Assays (Applied Biosystems/ThermoFisher Scientific, Foster City, CA) were used to assess the expression of 93 genes selected based on their selectivity and sensitivity to important hepatic receptors known to be modulated by environmental chemicals; importance in human hepatocyte functionality; and hepatotoxicity. […]

Cytochrome P450 3A7 (Homo sapiens), sequence (P24462 whole entry, looked up): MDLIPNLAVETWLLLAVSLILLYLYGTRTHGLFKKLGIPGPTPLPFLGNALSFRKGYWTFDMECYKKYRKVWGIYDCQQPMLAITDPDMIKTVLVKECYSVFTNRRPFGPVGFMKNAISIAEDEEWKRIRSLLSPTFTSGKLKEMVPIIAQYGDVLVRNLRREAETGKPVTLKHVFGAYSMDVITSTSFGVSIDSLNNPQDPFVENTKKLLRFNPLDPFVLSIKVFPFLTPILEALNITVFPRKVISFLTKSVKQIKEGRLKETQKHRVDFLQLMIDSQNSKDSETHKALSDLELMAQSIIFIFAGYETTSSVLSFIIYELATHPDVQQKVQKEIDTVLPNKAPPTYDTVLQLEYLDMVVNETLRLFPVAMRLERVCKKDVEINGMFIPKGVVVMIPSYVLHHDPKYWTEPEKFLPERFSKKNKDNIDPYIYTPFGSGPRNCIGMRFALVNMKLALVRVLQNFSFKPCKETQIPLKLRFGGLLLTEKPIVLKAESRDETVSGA

Row | SMILES | AC50 | outcome
1 | CC(C1CC1)C(O)(Cn1cncn1)c1ccc(Cl)cc1 (stereo not given) | 2.25 µM (active) | 
2 | CN(C)[C@@H]1C(=O)C(C(N)=O)=C(O)[C@@]2(O)C(=O)C3=C(O)c4c(O)cccc4[C@@](C)(O)[C@H]3[C@H](O)[C@@H]12 |  | inactive
3 | CON=C(C(=O)OC)c1ccccc1CON=C(C)c1cccc(C(F)(F)F)c1 | 19.5 µM (active) | 
4 | C[N+]1(C)CCCCC1 |  | inactive
5 | CC(C)=CC1C(C(=O)OCN2C(=O)C3=C(CCCC3)C2=O)C1(C)C (stereo not given) |  | inactive
6 | CCc1cccc(CC)c1N(COC)C(=O)CCl |  | inactive
7 | CNC(=O)ON=C(SC)C(=O)N(C)C |  | inactive
8 | N#CSCSC#N | 59.5 µM (active) | 
9 | CCCCOC(=O)c1ccccc1C(=O)O | 12.7 µM (active) | 
10 | CCOP(=S)(OCC)OC(Cl)C(Cl)(Cl)Cl (stereo not given) |  | inactive
11 | CCOP(=S)(OCC)Oc1ccc([N+](=O)[O-])cc1 | 6.02 µM (active) | 
12 | Cc1ccn2nc(S(=O)(=O)Nc3c(F)cccc3F)nc2n1 |  | inactive
13 | CC[C@H](C)[C@H]1O[C@]2(C=C[C@@H]1C)C[C@@H]1C[C@@H](C/C=C(\C)[C@@H](O[C@H]3C[C@H](OC)[C@@H](O[C@H]4C[C@H](OC)[C@@H](NC)[C@H](C)O4)[C@H](C)O3)[C@@H](C)/C=C/C=C3\CO[C@@H]4[C@H](O)C(C)=C[C@@H](C(=O)O1)[C@]34O)O2 | 19.9 µM (active) | 
14 | CCCCSP(=O)(SCCCC)SCCCC |  | inactive
15 | CSc1nc(NC(C)C)nc(NC(C)C)n1 | 1.17 µM (active) | 
16 | CC(=NC#N)N(C)Cc1ccc(Cl)nc1 | 50 µM (active) | 
17 | CNC(=O)ON=C(C)SC |  | inactive
18 | O=c1ccc(=O)[nH][nH]1 |  | inactive
19 | Cc1cc(C2CC2)nc(Nc2ccccc2)n1 |  | inactive
20 | CCc1cnc(C2=NC(C)(C(C)C)C(=O)N2)c(C(=O)O)c1 (stereo not given) |  | inactive

Row | SMILES | AC50 | outcome
21 | CCCCN(CC)c1c([N+](=O)[O-])cc(C(F)(F)F)cc1[N+](=O)[O-] |  | inactive
22 | C#CC(C)(C)NC(=O)c1cc(Cl)cc(Cl)c1 | 4.98 µM (active) | 
23 | CCOP(=S)(OCC)Oc1ccc2c(C)c(Cl)c(=O)oc2c1 |  | inactive
24 | CCOP(=O)(OCC)Oc1cc(C)nc(C(C)C)n1 |  | inactive
25 | CNc1cnn(-c2cccc(C(F)(F)F)c2)c(=O)c1Cl |  | inactive
26 | COP(=O)(OC)SCn1c(=O)oc2cc(Cl)cnc21 | 50 µM (active) | 
27 | CCCCOC(=O)[C@@H](C)Oc1ccc(Oc2ccc(C#N)cc2F)cc1 |  | inactive
28 | C[Si](Cn1cncn1)(c1ccc(F)cc1)c1ccc(F)cc1 | 81.9 µM (active) | 
29 | CC(C)N(C(=O)SCC(Cl)=C(Cl)Cl)C(C)C |  | inactive
30 | CC(COc1ccc(Oc2ccccc2)cc1)Oc1ccccn1 (stereo not given) |  | inactive
31 | COP(=O)(NC(C)=O)SC (stereo not given) |  | inactive
32 | CCCSP(=O)(OCC)Oc1ccc(Br)cc1Cl (stereo not given) |  | inactive
33 | CNC(=O)Oc1cccc2c1OC(C)(C)O2 |  | inactive
34 | O=[N+]([O-])c1cc(C(F)(F)F)c(Cl)c([N+](=O)[O-])c1Nc1ncc(C(F)(F)F)cc1Cl | 23.1 µM (active) | 
35 | CCOC(=O)CC(SP(=O)(OC)OC)C(=O)OCC (stereo not given) |  | inactive
36 | C#CCC1=C(C)C(OC(=O)C2C(C=C(C)C)C2(C)C)CC1=O (stereo not given) |  | inactive
37 | CCC(=NOC/C=C/Cl)C1=C(O)CC(C2CCOCC2)CC1=O (stereo not given) |  | inactive
38 | COc1cccc(C(=O)NN(C(=O)c2cc(C)cc(C)c2)C(C)(C)C)c1C | 5.42 µM (active) | 
39 | CCCOCC(=Nc1ccc(Cl)cc1C(F)(F)F)n1ccnc1 | 23 µM (active) | 
40 | CCOC(=O)COc1cc(-c2nn(C)c(OC(F)F)c2Cl)c(F)cc1Cl | 30.1 µM (active) | 
